This assay can be described thus: probe aEGFR binding to arrayed compounds – biochemical, biotinylated probe, 635/667 nm fluorescence, primary screen (AID 1097).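 Note: probe is a biotinylated anti-EGFR antibody binding compounds printed on slides; score combines fluorescence near 667 nm and signal to noise of each spot.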 The conditions noted are these: small-molecule microarray, higher = more signal.
`C#CCCCON=C1[C@H]2CCn3c(=O)n(C)c(=O)n3[C@H]2[C@H](O)[C@@H]2O[C@H]12` gave a composite z-score of -0.148.
Consider `CCCCC#C[C@@H]1C=C[C@H](OC(C)=O)[C@@H](COC(C)=O)O1`, for which the composite z-score stood at 0.0251.
In the case of `CO[C@@H]1COC(=O)[C@@H](C)COC(=O)[C@@H](C)NC(=O)CC=C[C@@H]1C` it was -0.0041; in that of `Cc1ccc(S(=O)(=O)OC[C@H]2CN3[C@H](c4ccc(Br)cc4)[C@@H](C)CC[C@H]3C(=O)O2)cc1`, -0.136; in that of `COc1ccc(COC(=O)NN=C2C[C@@H](O)[C@@H](O)[C@@H]3[C@@H]4C(=O)N(c5cccc(Oc6ccccc6)c5)C(=O)[C@@H]4CC[C@@H]23)cc1`, -0.0953.
In the case of `O=C1C2=CC[C@H]3C(=O)N(c4cccc(Oc5ccccc5)c4)C(=O)[C@H]3[C@H]2[C@H](O)[C@@H]2O[C@H]12` it was -0.0219; in that of `CC(CCN1CCCCc2nc(C)c(C)cc21)=NO[C@H](C)c1cn([C@H](CO)Cc2ccccc2)nn1`, -0.026.
Consider `CO[C@@H]1COC(=O)[C@H](CCSC)NC(=O)CC=C[C@@H](C)COC(=O)CCC[C@H]1C`, for which the composite z-score turned out to be 0.232.
The compound `CC(CCN1CCCc2nc(C)c(C)cc21)=NO[C@@H](C)c1cc(-c2c(C)cc(C)cc2C)no1` had a composite z-score of -0.0873.
In turn, `CO[C@@H]1COC(=O)[C@@H](C)NC(=O)CC=C[C@@H](C)[C@H](NS(=O)(=O)c2ccc(C)cc2)COC(=O)[C@H](C)NC(=O)CC=C[C@H]1C` gave a composite z-score of -0.0793.
`CCN1C(=O)[C@H]2[C@H]3[C@H](O)[C@H](O)CC(=NOC[C@H]4O[C@H](c5ccccc5)C=C[C@@H]4Oc4ccc(OC)cc4)[C@@H]3CC[C@H]2C1=O` came in with a composite z-score of -0.0085.
Take `CCOC(=O)[C@H](CC(C)C)NC(=O)CCC1CC(OC(=O)NCc2cccc3ccccc23)CC2(CCCC(COC(=O)NCC3CCCCC3)O2)O1` (stereo partly specified): the composite z-score is -0.0828.
`CC(C)CCN1CCc2nc(COc3ccccc3)c3c(c2C1)CO[C@@H](C)C3` showed a composite z-score of -0.123.
`COC(=O)CC=C[C@@H](C)[C@@H](C=NO[C@H](C)c1cn([C@H](CO)Cc2ccccc2)nn1)OC` gave a composite z-score of 0.0556.
In the case of `CON=C(C)CCC(=O)OC[C@H]1O[C@H](c2ccccc2)C=C[C@@H]1Oc1ccc(OC)cc1`, the composite z-score was -0.0783.
Consider `CCOC(=O)NN=C1C[C@@H](O)[C@@H](O)[C@@H]2[C@@H]3C(=O)N(c4cccc(Oc5ccccc5)c4)C(=O)[C@@H]3CC[C@@H]12`, for which the composite z-score was -0.163.
With `CCN1C(=O)[C@H]2[C@H]3[C@H](O)[C@H](O)CC(=NO[C@@H](C)c4cn([C@H](CO)Cc5ccccc5)nn4)[C@@H]3CC[C@H]2C1=O` the figure was 0.0346; with `COC(=O)CC=C[C@@H](C)[C@@H]1C=C[C@H](O)[C@@H](CO)O1`, -0.338; with `C[C@@H](ON=C1[C@H]2CCn3c(=O)n(-c4ccccc4)c(=O)n3[C@H]2[C@H](O)[C@@H]2O[C@H]12)c1cn([C@@H]2COC[C@H]2O)nn1`, -0.0788.
The compound `CC(CCC(=O)OC[C@H]1O[C@H](C#Cc2ccccc2)C=C[C@@H]1Oc1ccc(C)cc1)=NO[C@H](C)c1cn([C@H](CO)Cc2ccccc2)nn1` yielded a composite z-score of -0.17.
With `C#CCCCON=C1C[C@@H](O)[C@@H](O)[C@@H]2[C@@H]3C(=O)N(C(C)(C)C)C(=O)[C@@H]3CC[C@H]12` the figure was 0.113; with `COc1ccc(COC(=O)NN=C2C[C@@H](O)[C@@H](O)[C@@H]3[C@@H]4C(=O)N(C5CCCCC5)C(=O)[C@@H]4CC[C@H]23)cc1`, -0.242; with `COC(=O)CC=C[C@H](C)[C@@H](OCc1cccc(Br)c1)[C@@H](C)[C@H](OC)C1CCCCC1`, -0.237.
As to `Cc1ccc(S(=O)(=O)N[C@@H]2COC(=O)[C@@H](C)COC(=O)CC=C[C@H]2C)cc1`, the composite z-score is -0.182.
Compound `O=C1[C@H]2[C@H]3[C@H](O)[C@H](O)CC(=NO[C@@H]4O[C@H](CO)[C@@H](O)[C@H](O)[C@H]4O)[C@H]3CC[C@H]2C(=O)N1c1cccc(Oc2ccccc2)c1` gave a composite z-score of -0.0549.
Take `CCC1=NOC(CCC2CC(OC(=O)NCc3cccc4c3OCO4)CC3(CCCC(COC(=O)NCCc4ccccc4OC)O3)O2)C1` (stereo unspecified): the composite z-score is -0.0424.
On to `CCOC(=O)[C@H](CC(C)C)NC(=O)CCC1CC(OC(=O)NCc2cccc3ccccc23)CC2(CCCC(COC(=O)NCCOc3ccccc3)O2)O1` (stereo partly specified), for which the composite z-score is -0.171.
With `O=c1n(Cc2cc3c(cc2Cl)OCO3)c(=O)n2n1CC[C@@H]1C(=NOCc3ccccc3)[C@H]3O[C@H]3[C@@H](O)[C@@H]12` the figure was -0.0371.
In the case of `COC(=O)[C@@H]1CC[C@H](C)[C@@H](c2ccc(C)cc2)N1C(=O)c1ccc(C=NO[C@@H](C)c2cn([C@H](CO)Cc3ccccc3)nn2)cc1`, the composite z-score was found to be 0.24.
Compound `CC(C)=CCCC(C)=CCON=C1C[C@@H](O)[C@@H](O)[C@@H]2[C@@H]3C(=O)N(Cc4ccccc4)C(=O)[C@@H]3CC[C@H]12` had a composite z-score of -0.034.
`CC(C)C[C@H](NC(=O)CCC1CC(OC(=O)NCc2cccc3ccccc23)CC2(CCCC(COC(=O)NCc3ccccc3)O2)O1)C(=O)NCC(c1ccccc1)c1ccccc1` (stereo partly specified) came in with a composite z-score of -0.0333.
`CC(C)CON=C1C[C@@H](O)[C@@H](O)[C@@H]2[C@@H]3C(=O)N(C4CCCCC4)C(=O)[C@@H]3CC[C@@H]12`: the composite z-score was -0.154.
For `C[C@@H](c1ccccc1)N1C(=O)[C@H]2[C@H]3[C@H](O)[C@H](O)CC(=NO[C@@H]4O[C@H](CO)[C@@H](O)[C@H](O)[C@H]4O)[C@H]3CC[C@H]2C1=O`, the composite z-score was -0.0223.
In turn, `COC(=O)[C@@H]1CC[C@H](C)[C@@H](c2ccc(C)cc2)N1C(=O)c1ccc(C=NOC[C@@H](C)[C@H](OCc2ccccc2)C(C)C)cc1` showed a composite z-score of 0.102.
`C[C@@H](c1ccccc1)N1C(=O)[C@H]2[C@H]3[C@H](O)[C@H](O)CC(=NOCc4ccccc4)[C@H]3CC[C@H]2C1=O` came in with a composite z-score of -0.0424.
The compound `COC(=O)CC=C[C@@H](C)[C@@H](C=NOCC[C@@H]1C=C[C@H](OC(C)=O)[C@@H](COC(C)=O)O1)OC` had a composite z-score of 0.0754.

Values taken from PubChem BioAssay.
